# S2 tox: reduces viability in counter-screen for ATXN expression inhibitors; Potency, µM (titrated, usually from 56.7 µM), actives largely listed as cytotoxic; S2 cells (HEK-293 line with an ATXN2-luciferase reporter) viability, CellTiter-Fluor protease fluorescence, 24 h; actives 0.49% (n = 400,000); also: nearly all actives have a fitted effect of over 40% in size
# ATXN2 expr inh: reduces ATXN2 reporter expression in HEK-293 cells. HEK-293 ATXN2-luciferase reporter, luminescence, 24 h. Potency, µM (doses to about 57 µM), for the others: at the top dose activity change, negative = inhibition, usual class: inhibitors. actives 0.72% (n = 360,000); also: % is scaled to controls: 0 for no effect and ±100 for the full control effect; nearly all actives have a fitted effect of over 55% in size
#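 qHTS (up to 57 uM final) was run with 24 h compound exposure of reporter cells at 37 °C. Each well was multiplexed: SteadyGlo luminescence measured ATXN2-luciferase expression after a fluorogenic Gly-Phe-AFC viability readout (25 uM final).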
# TGFb inhibitor: TGF-b pathway inhibition; HepG2 CAGA-GFP TGF-b/SMAD3 reporter, GFP fluorescence, 18 h; TGF-beta stimulated, 500 pg/mL final; Potency, µM (titrated, usually from 46.1 µM), for the others: at the top dose activity, negative = inhibition, usual class: inhibitors; actives 1.2% (n = 410,000); also: % is scaled to controls: 0 for no effect and ±100 for the full control effect; nearly all actives have a fitted effect of over 65% in size
#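 Per well, imaged GFP fluorescence of HEPG2 CAGA-GFP cells gives the signal; cells get compound, then TGF-beta (500 pg/mL final), 18 h at 37 degrees C; %Activity versus -TGF-beta and +DMSO controls.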
# DT40 TDP1 CPT: DT40-hTDP1 cell growth loss with CPT. Potency, µM (doses to about 46.2 µM), without a hit: at the top dose activity change, negative = growth inhibition, most hits filed as inhibitors. actives 12% (n = 420,000). chicken DT40 Tdp1-/-;hTDP1 cells + 20 nM CPT, ATP luminescence, 48 h. AID 686979; also: % is scaled to controls: 0 for no effect and ±100 for the full control effect; nearly all actives have a fitted effect of over 55% in size
#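 Chicken DT40 Tdp1-/- cells complemented with human TDP1, 400 cells/well, exposed to compounds plus 20 nM camptothecin for at least 48 h at 37 C; viability read as ATP content by CellTiter-Glo luminescence.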
# TDP1 cell noCPT: qHTS for Inhibitors of human tyrosyl-DNA phosphodiesterase 1 (TDP1): qHTS in cells in absence of CPT; DT40 Tdp1-/- hTDP1 cells, no CPT, ATP luminescence, 48 h; Potency, µM (top dose mostly 46.2 µM), inactives show top-dose activity change, negative = growth inhibition, usual class: inhibitors; actives 15% (n = 420,000); AID 686978, 2013; also: % is scaled to controls: 0 for no effect and ±100 for the full control effect; nearly all actives have a fitted effect of over 55% in size
#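 No-CPT arm: Tdp1-/-;hTDP1 DT40 cells (400/well) plus compounds, incubated ≥48 hr at 37 °C. Readout CellTiter-Glo luminescence.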
# HepG2 tox: HepG2 cytotoxicity, counter-screen for TGF-b inhibitors; AID 588856; Potency, µM (highest dose often 46.1 µM), for inactives: at the top dose activity change, negative = cytotoxicity, actives largely listed as cytotoxic; actives 0.76% (n = 410,000); HepG2 CAGA-GFP viability, ATP luminescence, 18 h
#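 CellTiter-Glo luminescence gave cytotoxicity after 18 hours at 37 degrees C. The cells were HepG2 CAGA-GFP in 1% FBS DMEM, stimulated with 500 pg/mL TGF-beta after compound addition. %Activity was normalised to no-cell wells (complete cell-killing) and DMSO (no toxicity), and curves were fitted and classified.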
# The depositor's hits bear a star; i = inactive; ? = inconclusive; . = no result given. Most compounds without a hit are left out; they make up all but 17% or so of the library. Calls follow the shape of the dose curve; as a rule, active = well fitted curve in the direction sought with a large enough effect; inconclusive = small, poorly fitted or top-dose-only effect, or another doubt; inactive = no such curve, though single readings can be large; an effect the other way counts as inactive or inconclusive. Potency is read from the fitted curve at half-maximal effect.
SMILES,S2 tox,ATXN2 expr inh,TGFb inhibitor,DT40 TDP1 CPT,TDP1 cell noCPT,HepG2 tox
CCc1ccc(NCc2cccn2-c2nnc(N3CCCCCC3)s2)cc1,.,.,.,21µM*,16µM*,-41%
O=C(O)CCC(=O)Nc1ccccc1C(=O)NCc1ccccc1,i,4%,14%,0%,-2%,0%
Cc1ccc(C)c(CSC2=NCCN2S(=O)(=O)c2ccccc2)c1,i,-9%,?,18µM*,16µM*,-23%
CN1/C(=C\C(=O)C(F)F)C(C)(C)c2ccccc21,i,2%,16%,-7%,-28%,3%
COC(=O)[C@H]1C[C@@]2(O)CN(S(=O)(=O)c3ccc(C)cc3)C[C@@]2(OC(=O)NC2CCCC2)C[C@H]1C(=O)OC,i,2%,-2%,-14%,-10%,-3%
O=C(C[n+]1ccc2ccccc2c1)c1ccccc1,i,24%,2%,4%,-6%,-1%
COc1cc(OC)cc(C2=Cc3ccc(OC)cc3C(CC(C)=O)N2c2ccc(C#CCCO)cc2)c1 (configuration not stated),?,-30%,.,?,21µM*,.
Cc1ccc(C)c2nc(Cl)c(C3NC(=O)c4ccccc4N3)cc12 (configuration not stated),i,-19%,-10%,?,16µM*,1%
COc1ccccc1CNC(=O)COc1cc2c(c3oc(=O)cc(C)c13)CCC(C)(C)O2,?,?,-17%,23µM*,23µM*,-14%
CC(C)Oc1ccc(S(=O)(=O)N2CCOCC2)cc1NC(=O)Cc1c(F)cccc1Cl,i,2%,-3%,?,?,-2%
Cc1ccc(NC(=O)c2ccc(C(C)(C)C)cc2)cc1-n1cnnn1,i,-14%,-5%,?,29µM*,-5%
O=S(=O)(C/C(=C/CO)S(=O)(=O)c1ccccc1)c1ccccc1,20µM*,?,?,0.82µM*,2.3µM*,16µM*
CC(C)(C)NCC(O)Cn1cc(C=O)c2ccccc21 (configuration not stated),i,.,-10%,-7%,-1%,-20%
CCCCC[n+]1ccn(-c2nc3ccccc3nc2[N-]S(=O)(=O)c2ccc(C)cc2)c1,i,1%,3%,-2%,-5%,-5%
CCc1nc2c(OCc3ccccc3C)cccn2c1N(C)C(=O)C1CC1,i,0%,2%,?,23µM*,-2%
CC(=O)c1ccccc1Oc1ncnc(N)c1[N+](=O)[O-],i,6%,10%,-12%,16%,-11%
Cc1cc(C(=O)C(=O)N(C)C)c(C)n1-c1ccc(Cl)cc1,i,-22%,2%,?,18µM*,-3%
CC(=O)Sc1nc(-c2ccccc2)[nH]c1S(=O)(=O)c1ccc(C)cc1,i,7%,0%,18µM*,21µM*,3%
C=CCC1(CC=C)CCCN1C(=O)c1cc(COc2cccc(C(F)(F)F)c2)on1,i,-22%,?,15µM*,15µM*,12%
CCOc1ccc(NC(=O)CN(C)C(=O)c2cc(-c3cccs3)nn2-c2ccccc2)cc1OCC,i,-1%,-3%,?,?,3%
CCc1nc2c(OCC3COc4ccccc4O3)cccn2c1N(C)C(=O)c1cccs1 (configuration not stated),i,-19%,3%,?,?,-15%
c1ccc(N2CCN(c3nc4ccccc4n4cnnc34)CC2)cc1,i,2%,-7%,?,?,-30%
CN1CCN(c2ccc(NC(=O)c3cc4ccccc4o3)cc2)CC1,i,.,9%,-26%,?,-23%
CCC(=O)N1CCN(c2ccc(NC(=O)COc3ccccc3Cl)cc2)CC1,i,-36%,?,16µM*,26µM*,-1%
O=C(Nc1nc(-c2ccccn2)cs1)c1ccc(Cl)s1,i,?,?,1µM*,0.92µM*,-15%
SMILES,S2 tox,ATXN2 expr inh,TGFb inhibitor,DT40 TDP1 CPT,TDP1 cell noCPT,HepG2 tox
COC(=O)c1ccc2c(=O)n(C3CCCCC3)c(SCC#N)nc2c1,i,-11%,-4%,12µM*,23µM*,-2%
Cn1c2c(c(=O)n(C)c1=O)C(CC(=O)Nc1ccc(F)cc1)C(=O)N2 (configuration not stated),i,5%,6%,2%,10%,-5%
Cc1c(C(=O)OCc2ccccc2)[nH]c2c1C(=O)CC(c1ccc(Cl)cc1)C2 (configuration not stated),.,.,-4%,18µM*,15µM*,0%
N#CC1=C(N)Oc2cc(N)ccc2C1c1cccnc1 (configuration not stated),i,12%,-7%,?,16µM*,2%
CN1C(=O)N(c2ccc(Cl)cc2)C(C)(O)CC1(C)C (configuration not stated),i,-9%,134%,-17%,19%,0%
Cc1[nH]c2ccccc2c1C(=O)CSc1nc2cc(S(=O)(=O)N3CCCCC3)ccc2o1,i,?,-4%,23µM*,21µM*,-48%
COc1ccc(NC(=O)c2cccc(S(=O)(=O)N(C)c3ccccc3)c2)cn1,i,-2%,-2%,16µM*,16µM*,-25%
COc1cc2c(C(=O)OCCN(C)C)c(CSc3ccccc3)n(C)c2cc1Br,i,-27%,-1%,?,?,-22%
CC(NC(=O)c1ccccc1)C(=O)OCC(=O)c1c(N)n(C)c(=O)n(C)c1=O (configuration not stated),i,4%,3%,3%,3%,-5%
CC(/C=C/c1ccccc1)=N\NC(=O)c1ccncc1,i,10%,16%,-19%,-14%,-15%
O=c1oc2ccccc2c(Nc2ccc3ccccc3c2)c1[N+](=O)[O-],i,-3%,0%,15µM*,?,-33%
Cc1c(-c2ccccc2)c(-c2ccc(OCCN(C)C)cc2)n2ccccc12,?,-20%,5%,?,?,-9%
CCCc1nc2cc(C)c(Br)c(C)n2c1Cc1ccsc1,i,15%,.,12µM*,18µM*,.
COc1cc(/C=C2/SC(=Nc3ccc(O)cc3)NC2=O)ccc1O,?,-4%,-13%,1µM*,0.65µM*,-14%
COC(=O)c1ccc(NC(=O)c2c(NCc3ccc(C)o3)sc3c2CCCC3)cc1,.,?,0%,15µM*,?,-46%
